# Pf Dd2 inh = blocks growth of Plasmodium falciparum Dd2 parasites | P. falciparum Dd2 growth, SYBR Green, 72 h; active compounds read low | activity change, % at 10 µM | actives 2.3% (n = 94,000) | AID 1159554; in the data active means activity change below about -80%
# Tcruzi prolif = T. cruzi proliferation inhibition. T. cruzi beta-gal in NIH3T3, GalScreen luminescence, 90 h. inhibition, % at 8.34 µM. actives 5.9% (n = 77,000). AID 624255;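 active means mean inhibition above about 93%, with at least 55% of replicates each passing it, limit read from the data, passing the limit was not always enough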
# C diff growth = blocks growth of Clostridium difficile. growth activity, negative = inhibition, % at 16 µg/mL (by protocol). actives 0.25% (n = 86,000). Clostridium difficile clinical isolate growth, OD600, 24 h; active compounds read low. AID 1259249;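 active means mean growth activity at or below -80% and every replicate also at or below -80%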;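 further: 0% = DMSO wells and -100% = levofloxacin 16 µg/mL wells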
# * marks the source's active call; other numbers are inactive results; ? = inconclusive; nt = no result given; ! = not active in a repeat. In the library only some 6.7% were active in any assay of this set; here they are far more common.
SMILES,Pf Dd2 inh,Tcruzi prolif,C diff growth
N#C[C@@H]1[C@H](c2ccccc2C2=CCCCC2)[C@@H](CO)N1C(=O)c1cccc(F)c1,-94*,nt,-10
COc1ccc(-c2ccc3c(c2)O[C@H](CN(C)CC2CCOCC2)[C@@H](C)CN([C@@H](C)CO)S3(=O)=O)cc1,-13,41,-9
CO[C@@H]1CN(C)C(=O)c2cc(NC(=O)Nc3ccc(Cl)c(Cl)c3)ccc2OC[C@H](C)NC[C@@H]1C,-67,-42,-97*
CCCNC(=O)C[C@@H]1C[C@H]2c3cc(NC(=O)Cc4ccncc4)ccc3O[C@H]2[C@H](CO)O1,42,6,-2
Cc1cccc(S(=O)(=O)N2CCCCN3[C@@H](CO)[C@H](c4ccc(C#C[C@H](C)O)cc4)[C@@H]3C2)c1,-15,45,9
C/C=C/c1cnc2c(c1)C(=O)N([C@H](C)CO)C[C@@H](C)[C@H](CN(C)S(=O)(=O)c1ccccc1F)O2,-12,nt,-2
C[C@H](CO)N1C[C@H](C)[C@@H](CN(C)C(=O)Nc2cccc3ccccc23)Oc2ccc(NC(=O)Nc3cccc4ccccc34)cc2CC1=O,-89*,nt,1
C[C@H](CO)N1C[C@H](C)[C@@H](CN(C)C(=O)Nc2cccc3ccccc23)Oc2ccc(NC(=O)Nc3ccc(C(F)(F)F)cc3)cc2CC1=O,-85*,36,15
CO[C@H]1CN(C)C(=O)c2ccc(NC(=O)c3ccc4c(c3)OCO4)cc2OC[C@@H](C)N(CC2CC2)C[C@H]1C,-2,nt,nt
COCC(=O)Nc1ccc2c(c1)C(=O)N(C)[C@@H]1CC[C@H](CC(=O)NCc3ccccc3)O[C@@H]1CO2,-2,13,10
C[C@@H]1CN([C@@H](C)CO)C(=O)Cc2cc(NC(=O)Nc3ccc(F)cc3)ccc2O[C@H]1CN(C)CC1CCCCC1,-89*,21,10
O=C(Nc1cccc(F)c1)N1C[C@H]2[C@@H](c3ccccc31)[C@H](CO)N2C(=O)c1ccccn1,-1,49,-1
CN1C(=O)c2cc(NC(=O)C3CC3)ccc2OC[C@H]2O[C@H](CC(=O)NCCN3CCCC3)CC[C@@H]21,13,17,3
Cc1ccc(S(=O)(=O)N(C)C[C@@H]2OCCCC[C@@H](C)Oc3ccc(NC(=O)Nc4cccc5ccccc45)cc3C(=O)N([C@H](C)CO)C[C@@H]2C)cc1,-75,nt,8
COc1ccc2c3c([nH]c2c1)[C@H](CO)N(C(=O)C1CCOCC1)CC31CCN(Cc2nccs2)CC1,-88*,nt,-4
C[C@@H]1CN([C@@H](C)CO)C(=O)c2cc(NC(=O)Nc3ccc4c(c3)OCO4)ccc2O[C@@H](C)CCCCO[C@H]1CN(C)C(=O)Nc1cccc2ccccc12,-42,23,10
C[C@H](CO)N1C[C@H](C)[C@@H](CN(C)CC2CCCCC2)OCCCC[C@H](C)Oc2ccc(NC(=O)C3CCCCC3)cc2C1=O,-2,65,7
CCCNC(=O)Nc1ccc2c(c1)C(=O)N(C)[C@@H]1CC[C@H](CC(=O)NCC3CCCCC3)O[C@H]1CO2,1,22,6
O=C(C[C@H]1CC[C@H]2[C@@H](COC[C@H](O)CN2S(=O)(=O)c2ccc(Cl)cc2)O1)NCCN1CCCCC1,-3,nt,0
CCNC(=O)C[C@@H]1CC[C@@H]2[C@H](COC[C@@H](O)CN2C(=O)Nc2cccc(OC)c2)O1,-31,nt,3
COc1ccc2c3c([nH]c2c1)[C@@H](CO)N(C(=O)C1CCCCC1)CC31CCN(Cc2nccs2)CC1,-87*,nt,-4
C[C@H]1CCCCO[C@H](CN(C)C(=O)Nc2cccc3ccccc23)[C@@H](C)CN([C@@H](C)CO)C(=O)c2cc(NC(=O)Nc3cccc4ccccc34)ccc2O1,-33,50,nt
C[C@@H]1CN([C@H](C)CO)C(=O)c2cc(C#Cc3ccccc3F)cnc2O[C@H]1CN(C)C(=O)Cc1ccncc1,-84*,97,2
C[C@@H]1CCCCO[C@H](CN(C)C(=O)Nc2ccc(F)cc2)[C@@H](C)CN([C@@H](C)CO)C(=O)c2cc(NC(=O)Nc3ccc(C(F)(F)F)cc3)ccc2O1,?,89,6
C[C@@H]1CN([C@H](C)CO)C(=O)c2cc(NS(=O)(=O)c3cn(C)cn3)ccc2O[C@H]1CN(C)S(C)(=O)=O,20,65,nt
SMILES,Pf Dd2 inh,Tcruzi prolif,C diff growth
C[C@H]1CN([C@@H](C)CO)C(=O)Cc2cc(NC(=O)C3CC3)ccc2O[C@H]1CN(C)Cc1ccc(C(F)(F)F)cc1,-80*,37,8
CCCC(=O)N1CC2(C1)CN(Cc1cccnc1)[C@H](CO)c1[nH]c3cc(OC)ccc3c12,-21,nt,6
C[C@H]1CCCCO[C@H](CN(C)S(=O)(=O)c2cn(C)cn2)[C@@H](C)CN([C@@H](C)CO)C(=O)c2cc(NS(=O)(=O)c3cn(C)cn3)ccc2O1,39,-56,2
COc1ccc(S(=O)(=O)N(C)C[C@@H]2Oc3cc(-c4cccc(F)c4)ccc3S(=O)(=O)N([C@@H](C)CO)C[C@@H]2C)cc1,-69,nt,8
COc1ccc(C#Cc2ccc([C@H]3[C@H](CO)N4CCCCN(Cc5ccccc5F)C[C@@H]34)cc2)cc1,-80,62,-97*
Cc1ccc(S(=O)(=O)N(C)C[C@@H]2OCCCC[C@@H](C)Oc3ccc(NC(=O)c4ccccc4)cc3C(=O)N([C@@H](C)CO)C[C@@H]2C)cc1,-80,59,nt
C[C@@H]1CN([C@@H](C)CO)C(=O)c2cc(/C=C/c3ccccc3)cnc2O[C@@H]1CN(C)S(=O)(=O)c1ccccc1,-10,37,5
C[C@H](NC(=O)[C@@H]1[C@@H](CO)[C@@H]2Cn3c(cccc3=O)[C@H]1N2C(=O)C1CCCC1)c1ccccc1,5,74,7
C[C@H]1CCCCO[C@H](CN(C)S(=O)(=O)c2ccccc2)[C@@H](C)CN([C@@H](C)CO)C(=O)c2cc(NC(=O)C3CCCCC3)ccc2O1,-84*,36,-7
O=S(=O)(c1ccccc1)N1C[C@@H]2N[C@H](C1)C2c1ccc(/C=C/c2ccccc2)cc1 (stereo partly drawn),-37,nt,-96*!
COc1cccc(C#Cc2cnc3c(c2)C(=O)N([C@@H](C)CO)C[C@@H](C)[C@H](CN(C)C(=O)C2CCOCC2)O3)c1,-55,nt,3
CCCC#Cc1ccc([C@@H]2[C@H](CO)N3CCCCN(S(=O)(=O)c4ccccc4C)C[C@@H]23)cc1,-73,87,-96*
C[C@@H]1CN([C@@H](C)CO)C(=O)c2cc(NC(=O)Nc3cccc4ccccc34)ccc2O[C@@H](C)CCCCO[C@H]1CN(C)Cc1ccncc1,0,55,-3
CCCN1C[C@H](C)[C@H](OC)CN(C)C(=O)c2cc(NC(=O)c3cccc(F)c3)ccc2OC[C@@H]1C,9,-89,-3
O=C(C[C@H]1CC[C@H](NS(=O)(=O)c2ccc(F)cc2)[C@@H](CO)O1)NC1CCC1,16,-21,5
N#C[C@@H]1[C@@H](c2ccc(C#Cc3ccc(F)cc3)cc2)[C@H](CO)N1C(=O)C1CCCC1,-86*,92,7
O=C(CN1CCOCC1)N1CCCCN2[C@H](CO)[C@H](c3ccc(-c4ccccc4F)cc3)[C@@H]2C1,22,85,-4
